For 40 compounds, activity, negative = inhibition results are on record in PubChem BioAssay (NCATS).

Results filed as inconclusive are left out. Values without a mark were called inactive. Calls come from the whole dose curve; as a rule, active = well fitted curve in either direction with a large enough effect (not every such curve was filed as active); inconclusive = small, poorly fitted or top-dose-only effect, or another doubt; inactive = flat fitted curve, though single readings scatter.
% is set by controls: 0 for no effect and ±100 for the full control effect.

The nature of the test: Stat Signaling Pathway (AID 446).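 Note: ME-180 cervical cancer cells given 40 pM IL-6 alongside compound; SIE-controlled beta-lactamase reporter measured as 460/530 nm FRET emission ratio.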 The conditions noted are these: ME-180 (cervical carcinoma) SIE beta-lactamase reporter, IL-6 stimulated, 5 h; at 7.69 µM (top of the series) unless noted. In a few lines: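 FRET read-out (405 nm excitation, 460/530 nm emission) of a beta-lactamase reporter under a STAT-inducible element in ME-180 cervical carcinoma cells. Cells with compound receive 40 pM IL-6 for 5 h. Values are normalised to AC90 stimulation and AC90 JAK-inhibitor controls.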
In the case of `Clc1ccccc1-c1nccc(-n2ccnc2)n1`, the activity, negative = inhibition is 0.405%.

As for `Cc1cccc(CNc2ccnc(-c3ccoc3)n2)c1`, the activity, negative = inhibition was 6.16%.

As for `c1nc(NC2CCNCC2)c2cc(-c3ccc4c(c3)OCO4)ccc2n1`, the activity, negative = inhibition is 2.23%.

Turning to `O=c1c(-c2ccccc2)nc2cnc(Oc3ccccc3)nc2n1Cc1cccs1`, the activity, negative = inhibition was 3.84%.

As to `COc1ccc(-n2c(=O)c(-c3cn(C)c4ccccc34)nc3cnc(OC)nc32)cc1`, the activity, negative = inhibition was 5.87%.

Regarding `CN(C)c1ncc2ncc(=O)n(CCC#N)c2n1`, the activity, negative = inhibition was -2.2%.

In the case of `COc1ccccc1CNc1ncncc1-c1ccoc1`, the activity, negative = inhibition is -4.03%.

Turning to `COc1ncc2ncc(=O)n(Cc3cccs3)c2n1`, the activity, negative = inhibition is -3.48%.

Turning to `FC(F)(F)c1ccccc1-c1cc(N2CCNCC2)ncn1`, the activity, negative = inhibition was 3.09%.

As to `CC(=O)NCCNc1nc(-c2ccccc2C(F)(F)F)nc2ccccc12`, the activity, negative = inhibition was -7.86%.

Turning to `COc1ccccc1CNc1ccnc(-c2ccoc2)n1`, the activity, negative = inhibition was -4.66%.

As to `Cc1ccccc1-c1cncnc1Nc1ccc(F)cc1`, the activity, negative = inhibition is 32.1%.

On to `CN(Cc1ccco1)c1cc(-c2ccccc2Cl)ncn1`, for which the activity, negative = inhibition is 5.83%.

Take `COc1ccc(-n2c(=O)cnc3cnc(Oc4ccccc4)nc32)cc1`: the activity, negative = inhibition was -13.1%.

Regarding `COc1ncc2nc(-c3cccc(C#N)c3)c(=O)n(CCC#N)c2n1`, the activity, negative = inhibition is -3.36%.

Consider `CN(Cc1ccco1)c1ncnc2ccc(-c3cccc(C#N)c3)cc12`, for which the activity, negative = inhibition was -5.78%.

Regarding `c1ccc(CNc2ccnc(-c3ccoc3)n2)cc1`, the activity, negative = inhibition was 10.2%.

In the case of `COc1ncc2nc(-c3cc(F)cc(F)c3)c(=O)n(CCC#N)c2n1`, the activity, negative = inhibition is -7.47%.

On to `Cc1nc2cnc(Nc3ccccc3)nc2n(C)c1=O`, for which the activity, negative = inhibition is -15.2%.

For the compound `COc1ccc(-n2c(=O)c(C)nc3cnc(Oc4ccccc4)nc32)cc1`, the activity, negative = inhibition is -17.4%.

Turning to `COc1ccccc1CCn1c(=O)c(-c2cc(F)cc(F)c2)nc2cncnc21`, the activity, negative = inhibition is 13%.

Consider `COc1cccc(-c2ccc3ncnc(NC4CCNCC4)c3c2)c1`, for which the activity, negative = inhibition is -1.25%.

Regarding `COc1cccc(-c2cc(NCc3cccs3)ncn2)c1`, the activity, negative = inhibition was -4.26%.

Consider `Cn1c(=O)c(-c2cc(F)cc(F)c2)nc2cnc(Oc3ccccc3)nc21`, for which the activity, negative = inhibition is 0.814%.

In the case of `CNc1nc(-c2ccccc2Cl)nc2ccccc12`, the activity, negative = inhibition was -8.45%.

On to `O=C(O)C1CCN(c2ncnc3ccc(-c4ccccc4C(F)(F)F)cc23)CC1`, for which the activity, negative = inhibition is -9.2%.

Take `CC(=O)NCCNc1nc(-c2ccccc2Cl)nc2ccccc12`: the activity, negative = inhibition was -10.3%.

For the compound `CN(C)c1ccc(-c2cncnc2NCc2cccs2)cc1`, the activity, negative = inhibition is -0.237%.

On to `O=c1c(-c2ccc(F)cc2)nc2cnc(N3CCOCC3)nc2n1C[C@H]1CCCO1`, for which the activity, negative = inhibition was 29.2%.

For the compound `Cc1cccc(CNc2ncncc2-c2cccc(C#N)c2)c1`, the activity, negative = inhibition is 14.8%.

Take `COc1ccc(Oc2ncc3nc(-c4ccc(OC)cc4)c(=O)n(Cc4cccs4)c3n2)cc1`: the activity, negative = inhibition is 8.59%.

As for `Cc1cccc(CNc2ncncc2-c2ccc3c(c2)OCO3)c1`, the activity, negative = inhibition was -19.6%.

As for `N#CCCn1c(=O)cnc2cnc(N3CCOCC3)nc21`, the activity, negative = inhibition is 19.5%.

`COc1ncc2nc(-c3cccs3)c(=O)n(-c3ccccc3)c2n1`: the activity, negative = inhibition was 17.5%.

Turning to `COc1ccc2[nH]cc(CCNc3cc(-c4ccccc4C(F)(F)F)ncn3)c2c1`, the activity, negative = inhibition is 0.643%.

`Cc1nc2cnc(Oc3cccc(Cl)c3)nc2n(CCC#N)c1=O`: the activity, negative = inhibition was -7.79%.

As for `COc1ncc2ncc(=O)n(C)c2n1`, the activity, negative = inhibition is -12.1%.

In the case of `c1ccc2c(-n3ccnc3)nc(-c3ccoc3)nc2c1`, the activity, negative = inhibition was 7.69%.

For `COc1cccc(-c2nccc(-n3ccnc3)n2)c1`, the activity, negative = inhibition is -0.599%.

With `CN(C)c1ccc(-c2cc(-n3ccnc3)ncn2)cc1`, the activity, negative = inhibition was 15.9%.
